Assay outcomes: PubChem BioAssay, National Center for Advancing Translational Sciences (NCATS)
In the library only some 21% were active in any assay of this set; here they are far more common.
TDP1 cell CPT – DT40-hTDP1 cell growth loss with CPT; AID 686979; hit rate 12% among 420,000; chicken DT40 Tdp1-/-;hTDP1 cells + 20 nM CPT, ATP luminescence, 48 h; Potency, µM (doses to about 46.2 µM), inactives show top-dose activity change, negative = growth inhibition, most hits filed as inhibitors; note: potency is the fitted concentration of half-maximal effect; nearly all actives have a fitted effect of over 55% in size
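Chicken DT40 Tdp1-/- cells stably complemented with human TDP1 were seeded at 400 cells/well in medium containing 20 nM camptothecin, exposed to pin-transferred compounds, and grown at 37 °C for at least 48 hr. Viability was read as ATP luminescence.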
ELG1 repair inh – inhibitors of ELG1-dependent DNA repair in HEK293T cells; HEK293T ELG1-luciferase reporter, luminescence, 16 h; DNA damage induced by 5-fluorouridine; Potency, µM (series often up to 46.1 µM), without a hit: at the top dose activity change, negative = inhibition, actives largely listed as inhibitors; hit rate 2.3% among 330,000; AID 504467; note: potency is the fitted concentration of half-maximal effect; nearly all actives have a fitted effect of over 55% in size
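Reporter activity after DNA damage by 5-fluorouridine is monitored. Compound-treated cells incubate 16 hr at 37 °C, then ONE-Glo is added for 30 min before luminescence reading.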
IL-1B inflam inh – blocks inflammasome-driven IL-1 beta release; THP-1 LPS/ATP IL-1B secretion, AlphaLISA, 16 h; stronger effect = lower value; hit rate 4.7% among 360,000; AID 743279; activity change, % at 57.5 µM; in the data active = activity change below about -50%; inconclusive = mostly about -30% to -49%
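Secreted IL-1B measured by AlphaLISA bead assay after 16 h compound exposure of THP-1 cells; compounds (final up to 57.5 uM) added 1 h before LPS (250 ng/mL) and ATP (1.25 mM) stimulation; lower signal means less secretion.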
VP16 counter – counter-screen for ROR gamma inhibitors: Gal4-VP16 reporter. hit rate 3.5% among 310,000. Potency, µM (series often up to 53.6 µM), inactives show at the top dose activity, negative = inhibition, usual class: inhibitors. Drosophila S2 Gal4-VP16 UAS-luciferase, luminescence, 20 h. AID 2546;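 note: Gal4-VP16 expression switched on by copper sulfate through the metallothionein promoter; potency is the fitted concentration of half-maximal effect; nearly all actives have a fitted effect of over 50% in size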
RORg inh – ROR gamma (mouse) transcription inhibition | hit rate 5.4% among 310,000 | Drosophila S2 Gal4-RORgamma UAS-luciferase reporter, 20 h | Potency, µM (series often up to 53.6 µM), without a hit: top-dose activity change, negative = inhibition, most hits filed as inhibitors | P51450 | AID 2551; note: potency is the fitted concentration of half-maximal effect; nearly all actives have a fitted effect of over 60% in size
Target sequence (P51450 whole entry, looked up, the tested form may be a part): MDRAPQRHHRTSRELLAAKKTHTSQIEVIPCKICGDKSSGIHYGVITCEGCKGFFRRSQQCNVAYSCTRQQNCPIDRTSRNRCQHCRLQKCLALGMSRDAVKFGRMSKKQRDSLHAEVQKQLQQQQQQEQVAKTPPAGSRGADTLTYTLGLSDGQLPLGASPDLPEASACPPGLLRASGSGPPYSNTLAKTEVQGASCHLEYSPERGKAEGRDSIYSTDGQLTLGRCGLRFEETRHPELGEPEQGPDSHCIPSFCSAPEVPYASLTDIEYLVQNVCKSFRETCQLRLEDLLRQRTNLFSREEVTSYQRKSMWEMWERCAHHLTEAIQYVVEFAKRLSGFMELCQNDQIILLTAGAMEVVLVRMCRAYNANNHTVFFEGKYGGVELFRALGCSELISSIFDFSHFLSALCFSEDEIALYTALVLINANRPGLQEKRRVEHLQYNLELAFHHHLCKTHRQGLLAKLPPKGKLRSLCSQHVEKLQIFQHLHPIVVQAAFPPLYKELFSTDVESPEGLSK
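Schneider cells (Drosophila), stable Gal4 DBD–ROR gamma + UAS-luc; 1 hr cmpd preincubation; Cu2+ induction 700 uM final; 20 hr ambient; luminescence.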
DT40 TDP1 no CPT – qHTS for Inhibitors of human tyrosyl-DNA phosphodiesterase 1 (TDP1): qHTS in cells in absence of CPT | DT40 Tdp1-/- hTDP1 cells, no CPT, ATP luminescence, 48 h | Potency, µM (top dose mostly 46.2 µM), for inactives: at the top dose activity change, negative = growth inhibition, actives largely listed as inhibitors | hit rate 15% among 420,000; note: potency is the fitted concentration of half-maximal effect; nearly all actives have a fitted effect of over 55% in size
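Stably hTDP1-transfected Tdp1-null chicken DT40 cells were treated with library compounds minus camptothecin and grown for at least 48 hr at 37 °C, after which cellular ATP was quantified by luminescence.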
Starred values were filed as active, the others as inactive; ! = a repeat was not active; [ ] = another dose, or the depositor's remark. Unless noted, calls come from the whole dose curve; as a rule, active = well fitted curve in the direction sought with a large enough effect; inconclusive = small, poorly fitted or top-dose-only effect, or another doubt; inactive = no such curve, though single readings can be large; an effect the other way counts as inactive or inconclusive. % is set by controls: 0 for no effect and ±100 for the full control effect.

`COc1ccccc1N1CCN(CC(=O)Nc2ccc(S(=O)(=O)N3CCCCCC3)cc2)CC1` gave TDP1 cell CPT inconclusive, ELG1 repair inh inconclusive, IL-1B inflam inh -7.1 and DT40 TDP1 no CPT inconclusive.
`Cc1ccc(NC(=O)Nc2cccs2)c(Cl)c1` gave TDP1 cell CPT -28.0%, IL-1B inflam inh -14.7, VP16 counter -5.9%, RORg inh -20.4% and DT40 TDP1 no CPT inconclusive.
For O=C1C2=CC[C@H]3C(=O)N(Cc4ccc5c(c4)OCO5)C(=O)[C@@H]3[C@@H]2[C@H](O)[C@@H]2O[C@H]12 the results were VP16 counter inconclusive and RORg inh 4.47µM*.
Cc1[nH]c2ccc(-c3nnc(SCC(=O)c4ccccc4F)o3)cc2c1C was read as TDP1 cell CPT -71.7%, ELG1 repair inh -15.2%, IL-1B inflam inh 7.4, VP16 counter -0.7%, RORg inh 11.9% and DT40 TDP1 no CPT 18.4µM*.
For O=C(Nc1ccc2[nH]ccc2c1)c1ccc(F)cc1 the results were TDP1 cell CPT -17.6%, ELG1 repair inh inconclusive, IL-1B inflam inh -14.0, VP16 counter inconclusive, RORg inh 11.2µM* and DT40 TDP1 no CPT inconclusive.
`O=C(Nc1cccc(Br)c1)c1ccc(Cl)c(S(=O)(=O)N2CCOCC2)c1` gave TDP1 cell CPT 14.6µM*, ELG1 repair inh 16.4µM*, IL-1B inflam inh -96.2*, VP16 counter -13.5%, RORg inh -3.9% and DT40 TDP1 no CPT 18.4µM*.
Cc1ccc(C(=O)N/N=C\c2ccc(Br)o2)o1 was read as TDP1 cell CPT -12.4%, ELG1 repair inh 12.2%, IL-1B inflam inh -28.4, VP16 counter 2.8%, RORg inh -11.9% and DT40 TDP1 no CPT 2.2%.
OCCN(CCO)c1nc(N2CCCCC2)c2nc(N(CCO)CCO)nc(N3CCCCC3)c2n1 was read as TDP1 cell CPT 4.55µM*, ELG1 repair inh 0.461µM*, IL-1B inflam inh -18.2, VP16 counter -13.6%, RORg inh inconclusive and DT40 TDP1 no CPT 14.6µM*!.
Screening CCOc1ccc(NC(=O)c2ccc(F)c(S(=O)(=O)N3CCN(c4ccccn4)CC3)c2)cc1 returned TDP1 cell CPT inconclusive, ELG1 repair inh 9.2µM*, IL-1B inflam inh -5.8, VP16 counter inconclusive, RORg inh 33.5% and DT40 TDP1 no CPT 16.4µM*.
For O=[N+]([O-])c1nccn1CCCCCCN1CCOCC1 the results were TDP1 cell CPT 2.8%, IL-1B inflam inh 49.6 and DT40 TDP1 no CPT -7.5%.
CCOc1ccc(NC(=O)CN(C)C(=O)c2ccc(N3CCCCCC3)c([N+](=O)[O-])c2)cc1OCC was read as TDP1 cell CPT inconclusive, ELG1 repair inh inconclusive, IL-1B inflam inh -1.2 and DT40 TDP1 no CPT 23.1µM*.
For CCN1C(=O)[C@H]2[C@H]3[C@H](O)[C@H](O)C/C(=N/OCc4ccccc4)[C@@H]3CC[C@@H]2C1=O the results were VP16 counter -8.1%[10 µM] and RORg inh 37.0%[10 µM].
Screening CC(C)OC(=O)c1cccnc1N1CCN(c2cccc(Cl)c2)CC1 returned TDP1 cell CPT inconclusive, ELG1 repair inh inconclusive, IL-1B inflam inh 19.0, VP16 counter 6.7%[10 µM], RORg inh 10.3% and DT40 TDP1 no CPT 16.4µM*.
For CCOc1cc(C)nc(NCCc2ccc(OC)c(OC)c2)n1 the results were TDP1 cell CPT inconclusive, ELG1 repair inh inconclusive, IL-1B inflam inh -56.7*, VP16 counter -0.1%, RORg inh 17.7% and DT40 TDP1 no CPT 20µM*.
`O=Cc1ccc(CO)o1` gave VP16 counter -7.6% and RORg inh 9.9%.
COC(=O)c1cc(OC)c(OC)cc1NCC(=O)Nc1cccc(C(F)(F)F)c1 was read as TDP1 cell CPT -29.1%, ELG1 repair inh inconclusive, IL-1B inflam inh -11.8, VP16 counter -6.8%, RORg inh inconclusive and DT40 TDP1 no CPT inconclusive.
Screening C/C(=N\O)c1ccc(OCC(=O)N2CCCCC2)cc1 returned TDP1 cell CPT -3.9% and DT40 TDP1 no CPT -7.3%.
For Cc1ccccc1NC(=O)CC1SC(=O)N(c2ccccc2)C1=O (stereo not drawn) the results were TDP1 cell CPT 6.51µM*, ELG1 repair inh inconclusive, IL-1B inflam inh 24.7, VP16 counter 0.9%, RORg inh inconclusive and DT40 TDP1 no CPT 4.61µM*.
Screening C=C(C)C(=O)Oc1ccc(N2C(=O)CCC2=O)cc1 returned TDP1 cell CPT inconclusive, ELG1 repair inh inconclusive, IL-1B inflam inh -4.7, VP16 counter -3.6%, RORg inh -0.1% and DT40 TDP1 no CPT -21.5%.
O=C(NCc1ccccc1Cl)c1ccc(NC2=NC3CS(=O)(=O)CC3S2)cc1 (stereo not drawn) was read as TDP1 cell CPT -1.8%, ELG1 repair inh 9.8%, IL-1B inflam inh -25.7, VP16 counter 7.6%, RORg inh -7.9% and DT40 TDP1 no CPT 1.4%.
For Cc1cc(C)c(O)c(-c2cc(C(=O)NCc3ccccc3)[nH]n2)c1 the results were TDP1 cell CPT 18.4µM*, ELG1 repair inh -9.9%, IL-1B inflam inh inconclusive, VP16 counter -15.9%, RORg inh -0.6% and DT40 TDP1 no CPT inconclusive.
Screening CCOC(=O)c1ccc(CN2C(=O)c3ccccc3S2(=O)=O)cc1 returned TDP1 cell CPT -4.2%, ELG1 repair inh 4.4%, IL-1B inflam inh 35.2, VP16 counter -11.6%, RORg inh 21.7% and DT40 TDP1 no CPT -4.6%.
CCOC(=O)c1cc(-c2ccc(N)cc2)sc1N was read as TDP1 cell CPT 18.4µM*, ELG1 repair inh inconclusive, IL-1B inflam inh inconclusive, VP16 counter 26.8%, RORg inh 37.9% and DT40 TDP1 no CPT 20.6µM*.
COc1ccccc1NC(=O)CN(c1cc(C)cc(C)c1)S(=O)(=O)c1c(C)[nH]c(=O)[nH]c1=O was read as TDP1 cell CPT -1.0% and DT40 TDP1 no CPT -1.9%.
`COc1ccc2c(c1)sc1nc(-c3ccccc3)cn12` gave TDP1 cell CPT 0.517µM*, ELG1 repair inh inconclusive, IL-1B inflam inh inconclusive, VP16 counter 2µM*, RORg inh 1.58µM* and DT40 TDP1 no CPT 0.92µM*.
Screening CCCCCn1c(=O)[nH]c2cc(C(=O)N3CCN(c4ccc(F)cc4)CC3)ccc2c1=O returned TDP1 cell CPT inconclusive, IL-1B inflam inh 7.4 and DT40 TDP1 no CPT 8.2µM*.
